Test results: PubChem BioAssay (EPA / NIEHS)
Active and inactive are the calls of the source. The calls were made as follows: active = hit-call score of the fitted dose curve at least 0.9, where 1 is the maximum; inactive = score below 0.9.

Legend:
[1] = CEETOX_H295R_PROG: CeeTox H295R High-throughput Steroidogenesis Assay for Progesterone (PROG) (AID 2283442); details: actives raise or lower the signal;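 as to AC50: human H295R adrenal cells primed with 10 µM forskolin before dosing; progesterone secreted into medium by H295R cells measured by HPLC-MS/MS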
Outline: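 Adrenal H295R line, forskolin-stimulated (10 uM, 48 h) before dosing. 48 h exposure, 0.1% DMSO vehicle. Secreted progesterone by reverse-phase HPLC with ESI+ MS/MS quantification; DMSO-normalised bidirectional curve fit.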

[2] = read-out: Tumor necrosis factor receptor superfamily member 6 (Homo sapiens) (UniProt P25445); assay: LTEA_HepaRG_FAS: Life Technologies and Expression Analysis (LTEA) Assay for Fas cell surface death receptor (FAS) using HepaRG (AID 2283447); details: mRNA level, 48 h; actives raise or lower the signal
Outline: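 Differentiated HepaRG cells in serum-free induction medium were exposed 48 h to 8 half-log concentrations up to 100 uM in 0.5% DMSO, in duplicate. FAS mRNA was measured by qRT-PCR normalised to ACTB, GAPDH and POLR2A; bidirectional fit versus DMSO.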

[3] = read-out: Fatty acid synthase (Homo sapiens) (UniProt P49327); assay: LTEA_HepaRG_FASN: Life Technologies and Expression Analysis (LTEA) Assay for Fatty Acid Synthase (FASN) using HepaRG (AID 2283448); details: mRNA level, 48 h; actives raise or lower the signal
Outline: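 Differentiated human HepaRG cells were exposed for 48 h in serum-free induction medium to eight half-log concentrations up to 100 uM in 0.5% DMSO, in duplicate. FASN mRNA was quantified by TaqMan qRT-PCR, normalized to ACTB/GAPDH/POLR2A, and fitted bidirectionally against DMSO.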

[4] = read-out: Cyclin D2 (CCND2), CCND2 (gene 894); assay: LTEA_HepaRG_CCND2: Life Technologies and Expression Analysis (LTEA) Assay for Cyclin D2 (CCND2) using HepaRG (AID 2283449); details: mRNA level, 48 h; actives raise or lower the signal;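 also: CCND2 transcript measured by TaqMan qRT-PCR and normalised to three housekeeping genes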
Outline: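 Chemicals in 0.5% DMSO, eight half-log concentrations from 100 uM top, were applied in duplicate for 48 h to human HepaRG cells in serum-free induction medium. CCND2 mRNA by TaqMan qRT-PCR, normalised to ACTB/GAPDH/POLR2A; bidirectional fit versus DMSO.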

[5] = read-out: Cyclin D1 (CCND1), CCND1 (gene 595); assay: LTEA_HepaRG_CCND1: Life Technologies and Expression Analysis (LTEA) Assay for Cyclin D1 (CCND1) using HepaRG (AID 2283451); details: mRNA level, 48 h; actives raise or lower the signal;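 as to AC50: TaqMan qRT-PCR transcript level normalised to ACTB GAPDH and POLR2A housekeeping genes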
Outline: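 Human liver HepaRG line; 48 h dosing, 8 conc. ≤100 uM, 0.5% DMSO; TaqMan qRT-PCR mRNA, 3 housekeeping genes; bidirectional curve fit vs DMSO.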

[6] = read-out: catalase (CAT), CAT (gene 847); assay: LTEA_HepaRG_CAT: Life Technologies and Expression Analysis (LTEA) Assay for catalase (CAT) using HepaRG (AID 2283452); details: mRNA level, 48 h; actives raise or lower the signal;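 as to AC50: TaqMan qRT-PCR signal normalized to ACTB GAPDH and POLR2A housekeeping genes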
Outline: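 HepaRG cells in serum-free induction medium, 0.5% DMSO vehicle, exposed 48 h in duplicate over 8 half-log concentrations from 100 uM. CAT mRNA measured by qRT-PCR, normalized to ACTB, GAPDH, POLR2A; bidirectional fit versus DMSO.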

[7] = read-out: flavin-containing dimethylaniline monooxygenases 3 (FMO3), FMO3 (gene 2328); assay: LTEA_HepaRG_FMO3: Life Technologies and Expression Analysis (LTEA) Assay for flavin-containing dimethylaniline monooxygenases 3 (FMO3) using HepaRG (AID 2283453); details: mRNA level, 48 h; actives raise or lower the signal;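 as to AC50: FMO3 transcript by TaqMan qRT-PCR normalized to ACTB GAPDH and POLR2A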
Outline: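 HepaRG, 48 h exposure, 8-pt half-log series from 100 uM, 0.5% DMSO vehicle, duplicates; FMO3 transcript by Fluidigm TaqMan qRT-PCR, housekeeping-normalized; gain/loss fit vs DMSO.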

[8] = read-out: Cyclin Dependent Kinase Inhibitor 1A (CDKN1A), CDKN1A (gene 1026); assay: LTEA_HepaRG_CDKN1A: Life Technologies and Expression Analysis (LTEA) Assay for Cyclin Dependent Kinase Inhibitor 1A (CDKN1A) using HepaRG (AID 2283450); details: mRNA level, 48 h; actives raise or lower the signal
Outline: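 Cryopreserved HepaRG cells were plated and cultured 48 h, then switched to serum-free induction medium. Chemicals (eight half-log concentrations, top 100 uM, 0.5% DMSO) were applied for 48 h. Lysates underwent qRT-PCR for CDKN1A with housekeeping normalization.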

[9] = CEETOX_H295R_ESTRADIOL: CeeTox H295R High-throughput Steroidogenesis Assay for Estradiol (AID 2283440); details: actives raise or lower the signal;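 also: estradiol secreted into medium quantified by LC-MS/MS after dansyl derivatisation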
Outline: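 Following OECD 456 with minor changes, H295R cells received 10 uM forskolin for 48 h and then test chemical for 48 h. Hormone output was read by HPLC-MS/MS, with cytotoxic concentrations diluted until MTT viability reached ≥70%.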

[10] = CEETOX_H295R_ESTRONE: CeeTox H295R High-throughput Steroidogenesis Assay for Estrone (AID 2283441); details: actives raise or lower the signal;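 also: human adrenal H295R cells prestimulated with forskolin for two days; estrone secreted into medium measured by LC-MS/MS after dansyl derivatization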
Outline: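 H295R cells; 48 h forskolin (10 uM) prestimulation; 48 h compound exposure, 0.1% DMSO final. Medium estrone: MTBE extraction, dansyl derivatization, HPLC-MS/MS. Bidirectional fit vs DMSO.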

Measured: AC50

Fatty acid synthase (Homo sapiens), sequence (P49327 whole entry, looked up): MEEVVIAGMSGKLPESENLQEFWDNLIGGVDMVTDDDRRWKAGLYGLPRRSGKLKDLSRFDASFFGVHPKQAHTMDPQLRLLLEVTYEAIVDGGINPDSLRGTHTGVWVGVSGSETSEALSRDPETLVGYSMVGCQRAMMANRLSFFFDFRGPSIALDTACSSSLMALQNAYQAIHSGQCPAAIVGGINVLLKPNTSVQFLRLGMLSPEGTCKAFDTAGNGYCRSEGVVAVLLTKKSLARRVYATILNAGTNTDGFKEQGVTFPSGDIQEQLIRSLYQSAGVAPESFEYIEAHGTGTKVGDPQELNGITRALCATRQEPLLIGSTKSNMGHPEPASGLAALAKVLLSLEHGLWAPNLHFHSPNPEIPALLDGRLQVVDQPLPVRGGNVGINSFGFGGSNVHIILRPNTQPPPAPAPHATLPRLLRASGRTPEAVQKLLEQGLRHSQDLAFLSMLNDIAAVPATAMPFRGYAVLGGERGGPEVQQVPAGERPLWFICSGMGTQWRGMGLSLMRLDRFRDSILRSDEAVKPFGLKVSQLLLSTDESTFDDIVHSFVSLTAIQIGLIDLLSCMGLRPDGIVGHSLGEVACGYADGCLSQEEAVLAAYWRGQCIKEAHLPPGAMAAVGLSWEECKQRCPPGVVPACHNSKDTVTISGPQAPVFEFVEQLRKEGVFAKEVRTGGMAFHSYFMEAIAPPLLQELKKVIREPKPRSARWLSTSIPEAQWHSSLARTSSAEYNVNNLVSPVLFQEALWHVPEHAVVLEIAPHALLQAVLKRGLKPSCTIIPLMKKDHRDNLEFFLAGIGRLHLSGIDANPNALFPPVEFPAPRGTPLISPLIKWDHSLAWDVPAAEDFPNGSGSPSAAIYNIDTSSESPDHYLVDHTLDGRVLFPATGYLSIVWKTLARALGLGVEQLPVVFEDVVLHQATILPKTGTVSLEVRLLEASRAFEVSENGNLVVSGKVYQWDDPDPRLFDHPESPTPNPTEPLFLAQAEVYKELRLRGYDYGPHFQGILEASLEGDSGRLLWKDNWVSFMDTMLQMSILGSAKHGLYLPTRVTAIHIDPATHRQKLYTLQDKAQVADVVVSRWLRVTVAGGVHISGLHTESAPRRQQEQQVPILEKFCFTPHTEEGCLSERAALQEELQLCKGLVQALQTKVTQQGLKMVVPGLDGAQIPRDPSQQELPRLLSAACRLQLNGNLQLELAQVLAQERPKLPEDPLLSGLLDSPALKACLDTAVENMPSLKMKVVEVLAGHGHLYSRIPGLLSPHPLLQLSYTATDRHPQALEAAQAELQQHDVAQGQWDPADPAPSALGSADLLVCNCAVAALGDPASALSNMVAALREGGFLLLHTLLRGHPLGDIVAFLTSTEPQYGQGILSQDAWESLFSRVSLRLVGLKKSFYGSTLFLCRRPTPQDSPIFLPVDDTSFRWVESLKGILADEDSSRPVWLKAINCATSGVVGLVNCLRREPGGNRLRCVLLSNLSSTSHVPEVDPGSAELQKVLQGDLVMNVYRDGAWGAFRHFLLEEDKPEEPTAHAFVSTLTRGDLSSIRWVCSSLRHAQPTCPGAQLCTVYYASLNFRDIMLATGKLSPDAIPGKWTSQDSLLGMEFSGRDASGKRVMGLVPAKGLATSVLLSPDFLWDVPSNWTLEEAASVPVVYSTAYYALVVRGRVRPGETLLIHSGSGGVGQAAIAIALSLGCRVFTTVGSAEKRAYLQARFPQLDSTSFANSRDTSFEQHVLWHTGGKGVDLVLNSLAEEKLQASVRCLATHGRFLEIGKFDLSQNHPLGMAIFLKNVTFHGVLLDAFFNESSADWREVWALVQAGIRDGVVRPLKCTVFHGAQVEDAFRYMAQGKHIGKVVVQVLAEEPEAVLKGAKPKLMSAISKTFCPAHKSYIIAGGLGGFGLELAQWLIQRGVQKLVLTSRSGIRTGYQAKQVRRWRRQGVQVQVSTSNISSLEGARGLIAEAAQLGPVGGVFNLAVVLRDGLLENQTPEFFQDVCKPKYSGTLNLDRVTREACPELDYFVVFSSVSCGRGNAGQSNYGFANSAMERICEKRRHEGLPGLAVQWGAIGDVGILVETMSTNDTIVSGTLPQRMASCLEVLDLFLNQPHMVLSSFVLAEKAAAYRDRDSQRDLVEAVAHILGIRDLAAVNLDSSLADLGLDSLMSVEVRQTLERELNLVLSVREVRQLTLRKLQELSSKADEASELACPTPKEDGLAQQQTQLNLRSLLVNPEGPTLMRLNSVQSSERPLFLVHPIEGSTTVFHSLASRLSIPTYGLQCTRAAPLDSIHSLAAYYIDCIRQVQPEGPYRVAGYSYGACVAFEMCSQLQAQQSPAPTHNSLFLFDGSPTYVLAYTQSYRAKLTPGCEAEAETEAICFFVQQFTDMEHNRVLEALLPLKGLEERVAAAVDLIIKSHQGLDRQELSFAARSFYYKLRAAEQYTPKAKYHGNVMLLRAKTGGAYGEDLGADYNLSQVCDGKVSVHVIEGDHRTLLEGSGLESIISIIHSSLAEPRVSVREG

CN(C)C(=O)Nc1cccc(C(F)(F)F)c1
inactive: [1] | [2] | [3] | [4] | [5] | [6] | [7]

CCOP(=S)(Oc1cnc(C(C)(C)C)nc1)OC(C)C (stereo unspecified)
inactive: [2] | [4] | [8]
active: [3] 82.4 µM | [5] 50 µM | [6] 5.63 µM | [7] 4.99 µM

CCNc1nc(Cl)nc(NC(C)(C)C#N)n1
inactive: [1] | [2] | [3] | [4] | [5] | [6] | [7]

C[Si](Cn1cncn1)(c1ccc(F)cc1)c1ccc(F)cc1
active: [3] 91.6 µM | [5] 40.3 µM | [6] 50 µM | [7] 37.5 µM
inactive: [1] | [2] | [4]

CCOP(=S)(OCC)Oc1cc(C)nc(C(C)C)n1
active: [1] 26 µM
inactive: [2] | [3] | [8] | [5] | [6] | [7]

CON=C(C(=O)OC)c1ccccc1CON=C(C)c1cccc(C(F)(F)F)c1
inactive: [2] | [3] | [4] | [8] | [5] | [6] | [7]

CNc1cnn(-c2cccc(C(F)(F)F)c2)c(=O)c1Cl
inactive: [1] | [2] | [4] | [5] | [6]
active: [3] 18 µM | [7] 38.8 µM

CCCOCC(=Nc1ccc(Cl)cc1C(F)(F)F)n1ccnc1
inactive: [2] | [4] | [8] | [5]
active: [1] 0.336 µM | [3] 50 µM | [6] 37.6 µM | [7] 73 µM

CCOP(=S)(OCC)Oc1ccc([N+](=O)[O-])cc1
inactive: [2] | [4] | [8] | [5] | [6] | [7]
active: [1] 0.444 µM

Nc1nc(N)nc(NC2CC2)n1
inactive: [1] | [2] | [3] | [4] | [8] | [5] | [6] | [7]

CCOC(=O)COc1cc(-c2nn(C)c(OC(F)F)c2Cl)c(F)cc1Cl
inactive: [1] | [2] | [3] | [4] | [5] | [6] | [7]

CSc1nnc(C(C)(C)C)c(=O)n1N
inactive: [1] | [2] | [3] | [4] | [5] | [6] | [7]

FC(F)C(F)(F)OCC(Cn1cncn1)c1ccc(Cl)cc1Cl (stereo unspecified)
active: [2] 72.2 µM | [3] 81.5 µM | [5] 97.3 µM | [6] 49.8 µM | [7] 35.6 µM
inactive: [1]

CC(COc1ccc(Oc2ccccc2)cc1)Oc1ccccn1 (stereo unspecified)
inactive: [1] | [2] | [4] | [5] | [6] | [7]
active: [3] 30.5 µM

CSc1nc(NC(C)C)nc(NC(C)C)n1
inactive: [9] | [1] | [2] | [3] | [4] | [5]
active: [10] 2.54 µM | [6] 50 µM | [7] 35.9 µM

CCOP(=S)(OCC)Oc1ccc2c(C)c(Cl)c(=O)oc2c1
inactive: [2] | [3] | [4] | [8] | [5] | [6]
active: [1] 2.59 µM | [7] 81.1 µM
